Laboratory results taken from PubChem BioAssay AID1159580 (chemical genetic matrix, 2015).
Out of some 5,500 compounds screened, about 2,000 (36%) were called active. Not shown: some 18% with an inconclusive outcome. Cut-off read from the data, not from the text of the source: active = normalized growth mostly below about 0.91 (no sharp cut-off); inconclusive = no clear call, values can overlap the other calls; inactive = mostly above about 0.92. Some of the results follow.

Assay: chemical genetic growth profiling, strain panel (AID 1159580);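 note: tested at 20 µM; growth read once vehicle control cultures reached saturation at 30 °C; 1 = growth at the plate median or of vehicle wells; lower values mean less growth of the strain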
Settings: growth OD
[1] = S. cerevisiae deletion strains, locus YJR075W, strain HOC1, hits give low values
[2] = S. cerevisiae deletion strains, locus YNL153C, strain GIM3, hits give low values
[3] = S. cerevisiae deletion strains, locus YPL055C, strain LGE1, hits give low values
[4] = S. cerevisiae deletion strains, locus YPL241C, strain CIN2, hits give low values
[5] = S. cerevisiae deletion strains, locus YDL101C, strain DUN1, hits give low values
[6] = S. cerevisiae deletion strains, locus YHR030C, strain SLT2, hits give low values

Measured: normalized growth

COCC(=O)O[C@]1(CCN(C)CCCc2nc3ccccc3[nH]2)CCc2cc(F)ccc2[C@@H]1C(C)C
inactive: S. cerevisiae deletion strains, locus YAL040C, strain CLN3, hits give low values 1 | S. cerevisiae deletion strains, locus YCL061C, strain MRC1 (second series), hits give low values 1 | S. cerevisiae deletion strains, locus YDR363W, strain ESC2, hits give low values 1 | S. cerevisiae deletion strains, locus YER002W, strain NOP16, hits give low values 1.02 | [1] 0.967 | [2] 0.941 | S. cerevisiae deletion strains, locus YNL175C, strain NOP13, hits give low values 1.03 | S. cerevisiae deletion strains, locus YNL197C, strain WHI3, hits give low values 1.04 | S. cerevisiae deletion strains, locus YNL224C, strain SQS1, hits give low values 1.03 | S. cerevisiae deletion strains, locus YOR083W, strain WHI5 (second series), hits give low values 1.03 | [3] 0.929 | [4] 0.985

O=C(CCSc1cccs1)Nc1cccc(C(F)(F)F)c1
active: [6] 0.84 | S. cerevisiae deletion strains, locus YLR113W, strain HOG1, hits give low values 0.711 | S. cerevisiae deletion strains, locus YPL256C, strain CLN2, hits give low values 0.796
inactive: S. cerevisiae deletion strains, locus YAR019C, strain CDC15, hits give low values 0.936 | S. cerevisiae deletion strains, locus YBL105C, strain PKC1, hits give low values 0.922 | S. cerevisiae deletion strains, locus YBR135W, strain CKS1, hits give low values 0.929 | S. cerevisiae deletion strains, locus YBR136W, strain MEC1, hits give low values 0.911 | S. cerevisiae deletion strains, locus YBR160W, strain CDC28, hits give low values 0.926 | S. cerevisiae deletion strains, locus YDL017W, strain CDC7, hits give low values 0.922 | S. cerevisiae deletion strains, locus YDL028C, strain MPS1, hits give low values 0.93 | [5] 0.921 | S. cerevisiae deletion strains, locus YDL108W, strain KIN28, hits give low values 0.946 | S. cerevisiae deletion strains, locus YDL132W, strain cdc53, hits give low values 0.92 | S. cerevisiae deletion strains, locus YDL214C, strain PRR2, hits give low values 0.911 | S. cerevisiae deletion strains, locus YDR052C, strain DBF4, hits give low values 0.948 | S. cerevisiae deletion strains, locus YDR054C, strain cdc34, hits give low values 0.916 | S. cerevisiae deletion strains, locus YDR226W, strain ADK1, hits give low values 0.93 | S. cerevisiae deletion strains, locus YDR477W, strain SNF1, hits give low values 0.966 | S. cerevisiae deletion strains, locus YER123W, strain YCK3, hits give low values 0.915 | S. cerevisiae deletion strains, locus YER133W, strain GLC7, hits give low values 0.965 | S. cerevisiae deletion strains, locus YFL009W, strain cdc4, hits give low values 0.945 | S. cerevisiae deletion strains, locus YFL029C, strain CAK1, hits give low values 0.925 | S. cerevisiae deletion strains, locus YFR003C, strain YPI1, hits give low values 0.93 | S. cerevisiae deletion strains, locus YFR019W, strain FAB1, hits give low values 0.931 | S. cerevisiae deletion strains, locus YFR028C, strain CDC14, hits give low values 0.952 | S. cerevisiae deletion strains, locus YGR040W, strain KSS1, hits give low values 0.961 | S. cerevisiae deletion strains, locus YGR052W, strain FMP48, hits give low values 0.952 | S. cerevisiae deletion strains, locus YGR092W, strain DBF2, hits give low values 0.872 | S. cerevisiae deletion strains, locus YHR079C, strain IRE1, hits give low values 0.853 | S. cerevisiae deletion strains, locus YHR082C, strain KSP1, hits give low values 0.884 | S. cerevisiae deletion strains, locus YHR205W, strain SCH9, hits give low values 0.807 | S. cerevisiae deletion strains, locus YIL147C, strain SLN1, hits give low values 0.927 | S. cerevisiae deletion strains, locus YJL095W, strain BCK1, hits give low values 0.888 | S. cerevisiae deletion strains, locus YJL128C, strain PBS2, hits give low values 0.865 | S. cerevisiae deletion strains, locus YJL157C, strain FAR1, hits give low values 0.949 | S. cerevisiae deletion strains, locus YJR016C, strain ILV3, hits give low values 0.92 | S. cerevisiae deletion strains, locus YJR066W, strain TOR1 (second series), hits give low values 0.992 | S. cerevisiae deletion strains, locus YJR066W, strain TOR1, hits give low values 0.905 | S. cerevisiae deletion strains, locus YKL048C, strain ELM1, hits give low values 0.92 | S. cerevisiae deletion strains, locus YKL067W, strain YNK1, hits give low values 0.927 | S. cerevisiae deletion strains, locus YKL101W, strain HSL1, hits give low values 0.911 | S. cerevisiae deletion strains, locus YKL193C, strain SDS22, hits give low values 0.913 | S. cerevisiae deletion strains, locus YKL203C, strain TOR2, hits give low values 1.01 | S. cerevisiae deletion strains, locus YLR133W, strain CKI1, hits give low values 0.936 | S. cerevisiae deletion strains, locus YLR403W, strain SFP1, hits give low values 0.965 | S. cerevisiae deletion strains, locus YML070W, strain DAK1, hits give low values 0.891 | S. cerevisiae deletion strains, locus YMR001C, strain CDC5, hits give low values 0.924 | S. cerevisiae deletion strains, locus YMR205C, strain PFK2 (second series), hits give low values 0.913 | S. cerevisiae deletion strains, locus YMR277W, strain FCP1, hits give low values 0.919 | S. cerevisiae deletion strains, locus YNL006W, strain LST8, hits give low values 0.938 | S. cerevisiae deletion strains, locus YNL020C, strain ARK1, hits give low values 0.923 | S. cerevisiae deletion strains, locus YNL161W, strain CBK1, hits give low values 0.918 | S. cerevisiae deletion strains, locus YNL183C, strain NPR1, hits give low values 0.857 | S. cerevisiae deletion strains, locus YNL207W, strain RIO2, hits give low values 0.921 | S. cerevisiae deletion strains, locus YNL222W, strain SSU72, hits give low values 0.923 | S. cerevisiae deletion strains, locus YNL307C, strain MCK1 (second series), hits give low values 0.88 | S. cerevisiae deletion strains, locus YOL078W, strain AVO1, hits give low values 0.917 | S. cerevisiae deletion strains, locus YOL136C, strain PFK27, hits give low values 0.889 | S. cerevisiae deletion strains, locus YOR061W, strain CKA2, hits give low values 0.927 | S. cerevisiae deletion strains, locus YOR119C, strain RIO1, hits give low values 0.964 | S. cerevisiae deletion strains, locus YOR231W, strain MKK1, hits give low values 0.854 | S. cerevisiae deletion strains, locus YOR329C, strain SCD5, hits give low values 0.921 | S. cerevisiae deletion strains, locus YPL031C, strain PHO85, hits give low values 0.961 | S. cerevisiae deletion strains, locus YPL153C, strain RAD53, hits give low values 0.962 | S. cerevisiae deletion strains, locus YPL204W, strain HRR25, hits give low values 0.953 | S. cerevisiae deletion strains, locus YPL209C, strain IPL1, hits give low values 0.92 | S. cerevisiae deletion strains, locus YPR025C, strain CCL1, hits give low values 0.932 | S. cerevisiae deletion strains, locus YPR106W, strain ISR1, hits give low values 0.918 | S. cerevisiae deletion strains, locus YPR111W, strain DBF20, hits give low values 0.901 | S. cerevisiae deletion strains, strain NNK1, hits give low values 0.888 | S. cerevisiae deletion strains, strain TSCII, hits give low values 0.921

O=C(O)CCNC(=S)Nc1cccc(C(F)(F)F)c1
inactive: S. cerevisiae deletion strains, locus YAL013W, strain DEP1, hits give low values 0.998 | S. cerevisiae deletion strains, locus YBR229C, strain ROT2, hits give low values 1.01 | S. cerevisiae deletion strains, locus YCL061C, strain MRC1, hits give low values 0.99 | [5] 1.01 | S. cerevisiae deletion strains, locus YDL134C, strain PPH21, hits give low values 0.983 | S. cerevisiae deletion strains, locus YDR150W, strain NUM1, hits give low values 1.03 | S. cerevisiae deletion strains, locus YEL061C, strain CIN8, hits give low values 1.02 | S. cerevisiae deletion strains, locus YGR078C, strain PAC10, hits give low values 1.01 | S. cerevisiae deletion strains, locus YGR229C, strain SMI1, hits give low values 0.982 | [6] 0.996 | S. cerevisiae deletion strains, locus YHR087W, strain rtc3, hits give low values 1.02 | S. cerevisiae deletion strains, locus YJR043C, strain POL32, hits give low values 0.987 | [1] 0.997 | S. cerevisiae deletion strains, locus YLR039C, strain RIC1, hits give low values 0.976 | S. cerevisiae deletion strains, locus YLR058C, strain SHM2 (second series), hits give low values 0.999 | S. cerevisiae deletion strains, locus YLR085C, strain ARP6, hits give low values 0.971 | S. cerevisiae deletion strains, locus YLR262C, strain YPT6, hits give low values 0.986 | S. cerevisiae deletion strains, locus YML094W, strain GIM5, hits give low values 1.11 | S. cerevisiae deletion strains, locus YMR219W, strain ESC1, hits give low values 1 | S. cerevisiae deletion strains, locus YMR263W, strain SAP30, hits give low values 0.984 | [2] 1.01 | S. cerevisiae deletion strains, locus YNL298W, strain CLA4 (second series), hits give low values 0.985 | S. cerevisiae deletion strains, locus YNL322C, strain KRE1, hits give low values 1.01 | S. cerevisiae deletion strains, locus YNR030W, strain Alg12, hits give low values 1.03 | [3] 1.04 | [4] 0.918 | S. cerevisiae deletion strains, locus YPR135W, strain CTF4, hits give low values 1.06 | S. cerevisiae strains, strain wild type, hits give low values 0.966
